HCMV antiviral: blocks human cytomegalovirus replication | HFF cells, HCMV-luciferase reporter, 72 h; active compounds read low | activity change, negative = inhibition, % at 57.5 µM | hit rate 4.5% among 410,000; in the data active = activity change below about -60%; inconclusive = no clear call, values can overlap the other calls; inactive = above about -39%
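Cell-based, HFFs, 1000 cells/well, 16 h 37C; cpds in DMSO + HCMV-luc, MOI 1 PFU/cell; 72 h 37C; OneGlo luminescence after 5 min RT; norm. to buffer vs Salinomycin 10uM.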
Vaccinia Venus: inhibitors of vaccinia virus (Venus reporter); Vaccinia virus Venus reporter expression, fluorescence; Potency, µM (doses to about 36.5 µM), without a hit: at the highest dose activity change, negative = inhibition, actives largely listed as inhibitors; hit rate 0.46% among 330,000; AID 720580; calls by dose curve; tested in A549 cells; note: potency is the fitted concentration of half-maximal effect; nearly all actives have a fitted effect of over 30% in size
MARV entry inh: inhibitors of Marburg virus binding or cell entry. Marburg virus pseudotyped entry inhibition, cell reporter. Potency, µM (top dose mostly 37.8 µM), for inactives: top-dose activity change, negative = inhibition, most hits filed as inhibitors. hit rate 1.8% among 300,000. AID 540276; calls by dose curve; tested in HEK293 cells; note: potency is the fitted concentration of half-maximal effect
FMDV inh: foot and mouth disease virus antiviral activity | FMDV antiviral cell-based qHTS | Potency, µM (top dose mostly 57.9 µM), without a hit: top-dose activity change, negative = inhibition, most hits filed as inhibitors | hit rate 1.2% among 410,000 | AID 1159524; calls by dose curve; tested in HEK293T cells; note: read-out not given here; potency is the fitted concentration of half-maximal effect; nearly all actives have a fitted effect of over 45% in size
Lassa entry inh: inhibitors of Lassa virus binding or cell entry; Potency, µM (doses to about 37.9 µM), for inactives: at the highest dose activity change, negative = inhibition, actives largely listed as inhibitors; hit rate 1.2% among 300,000; Lassa virus pseudotype entry inhibition, cell reporter; calls by dose curve; tested in HEK293 cells; note: potency is the fitted concentration of half-maximal effect; nearly all actives have a fitted effect of over 50% in size
Vaccinia mCherry: inhibitors of vaccinia virus infection (mCherry reporter signal) | Vaccinia virus mCherry reporter infection, fluorescence | Potency, µM (top dose mostly 36.5 µM), without a hit: at the top dose activity change, negative = inhibition, usual class: inhibitors | hit rate 0.63% among 310,000 | AID 720579; calls by dose curve; tested in A549 cells; note: potency is the fitted concentration of half-maximal effect; nearly all actives have a fitted effect of over 35% in size
* hit, by the source's call; i = inactive; ? = inconclusive; · = not tested or not shown; [ ] = another dose, or the depositor's remark. Rows were chosen to be rich in hits. Some 6.5% of all compounds tested hit in one or more screens of this group. % is set by controls: 0 for no effect and ±100 for the full control effect.

SMILES | HCMV antiviral | Vaccinia Venus | MARV entry inh | FMDV inh | Lassa entry inh | Vaccinia mCherry
O=C(c1ccccc1)N1CCN(C(=O)c2ccccc2)c2ccccc21 | -100* | -15% | ? | 35µM* | ? | -12%
Nc1ncnc(N)c1NC(=O)c1ccccc1 | -101* | · | · | · | · | ·
O=C(c1cccc([N+](=O)[O-])c1)N1CCN(c2ncccn2)CC1 | -28 | · | · | 6% | · | ·
O=[N+]([O-])c1cccc2c(N3CCCC3)ccnc12 | -106* | 7.1µM* | ? | ? | ? | ?
CCn1c(C)c(C)c2cc(C(=O)N3CCc4ccccc4C3)ccc21 | -85* | · | · | -13% | · | ·
Cc1ccc(OCc2nnc(SCc3cc(=O)[nH]c4ccccc34)n2-c2ccccc2)cc1 | -18 | 10µM* | ? | 0% | ? | ?
Cn1c(=O)c2c(c3ccccc31)OC(=O)CC2c1cccc(F)c1 (centres undefined) | 12 | -11% | -22%[46.1 µM] | -6% | -17%[46.1 µM] | -16%
CC(NC(=O)c1cccnc1)c1nnc2n1CCN(Cc1ccc(F)cc1F)CC2 (centres undefined) | · | -2% | · | -6% | · | -7%
COc1ccc(OC[C@@H]2CC3[C@@H](CC[C@@H](C)[C@H]3c3ccc(Br)cc3)C(=O)O2)cc1 (some centres undefined) | · | · | -5%[14.2 µM] | · | ? | ·
COc1cc(CC(=O)NC2CCCc3ccccc32)cc(OC)c1OC (centres undefined) | -29 | 0% | ? | 21% | -17%[46.1 µM] | i
CN(C)c1ncc2nc(CCc3ccccc3)c(=O)n(CCc3ccccc3)c2n1 | · | · | · | -2% | · | ·
Cc1cc(C(=O)COC(=O)c2ccc(O)cc2O)c(C)n1-c1ccc(OC(F)F)cc1 | -63* | -22% | 7.9µM* | ? | ? | -8%
Cc1cc(C)c2oc(-c3cccc(NC(=O)c4ccc(-c5cccc([N+](=O)[O-])c5)o4)c3)nc2c1 | -4 | 2% | -21%[46.1 µM] | 2% | -9%[46.1 µM] | 4%
O=c1oc2ccccc2c(N2CCCC2)c1[N+](=O)[O-] | -94* | -2% | 4%[46.1 µM] | 2% | -19%[46.1 µM] | -13%
O=c1cc(-c2ccccc2)[nH]n1-c1ccc([N+](=O)[O-])cc1 | -95* | · | -21% | ? | -5% | ·
CC(=O)Nc1cccc(NC(=O)c2cc(-c3cccnc3)nc3ccc(Br)cc23)c1 | -28 | · | ? | 0% | -12% | ·
CN(C)Cc1ccccc1OC(=O)N(C)C | -2 | -12% | ? | -20% | 1% | ·
O=C(/C=C/c1cn(-c2ccccc2)nc1-c1cccnc1)c1ccco1 | -99* | ? | ? | 14µM* | 10µM* | -29%
COc1ccc(CNC(=O)CN(C)c2nn3c(=O)cc(C)nc3s2)cc1 | 5 | 2% | -10%[46.1 µM] | 1% | 5%[46.1 µM] | -3%
C=CCc1cc(C(=O)N2CCCCC2)ccc1O | -71* | · | -15% | -20% | 16% | ·
O=C(Nc1ccc(Br)cc1F)c1ccc2c(c1)OCCO2 | -18 | -6% | 6.3µM* | -48% | ? | -8%
O=C1/C(=C/c2cccnc2)SC(=S)N1C1CCS(=O)(=O)C1 (centres undefined) | ? | 2% | ? | 14µM* | ? | -10%
C[C@H]1COc2cc(N3CCCC3)ccc2S(=O)(=O)N1 | -1 | · | · | · | 1%[46.1 µM] | ·
Cc1oc(-c2ccccc2NC(=O)C2CCCO2)nc1CNC(=O)c1cc(Cl)ccc1F (centres undefined) | · | -3% | · | -9% | · | -10%
CCOC(=O)c1c(NC(=O)c2ccc(S(=O)(=O)N3CCC(C)CC3)cc2)sc2c1CCN(CC)C2 | -82* | ? | · | -7% | -1%[46.1 µM] | -29%
O=C(NC(=S)NNC(=O)c1cnccn1)c1ccc(Cl)cc1 | 94 | -14%[7.34 µM] | -15%[46.1 µM] | 24% | -22% | -20%[7.34 µM]
CCOc1cc(/C=N/NC(=O)CNc2cccc(C)c2)ccc1OC(=O)c1ccccc1 | 0 | -8% | 7% | -19% | 16µM* | ·
C[C@H](N)CCCP(=O)(O)O | · | -16% | · | -11% | · | -10%
COc1ccccc1-c1cc(C(F)(F)F)nc(S(=O)(=O)CCCC(=O)Nc2cc(OC)c(OC)c(OC)c2)n1 | -2 | -16% | ? | 19% | ? | -3%
C=CCCC(=O)N1C[C@H]2CON(C)[C@H]2C[C@H]1c1ccccc1Br | 2 | -5% | · | -22% | · | i

Compound activity: PubChem, National Center for Advancing Translational Sciences (NCATS)
